Compound activity: PubChem BioAssay, National Center for Advancing Translational Sciences (NCATS)
MBNL1-CUG inh: inhibitors of human MBNL1 binding to CUG repeat RNA. Q9NR56. TR-FRET MBNL1-His/biotin-(CUG)12 binding, 665/545 ratio. Potency, µM (doses to about 57.5 µM), for the others: top-dose activity change, negative = inhibition, usual class: inhibitors. 280,000 tested, 0.036% active. AID 2675; active = well fitted inhibition curve with a large enough effect in the signal ratio, with a control signal flat, not every such curve was filed as active; inconclusive = small, poorly fitted or top-dose-only effect, or effect the other way, or a change in a side signal; inactive = no such curve, though single readings can be large or run the other way; the % refers to the signal ratio
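Ratiometric TR-FRET (665 over 545 nm, excitation 340 nm) tracks disruption of MBNL1-His/biotin-(CUG)12 complex after 60 min at room temperature, with compounds at 92 nM to 58 uM final.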
Tb PFK inh: blocks T. brucei phosphofructokinase; 330,000 tested, 0.17% active; Potency, µM (highest dose often 57.5 µM), inactives show at the highest dose activity, negative = inhibition, hits mostly inhibitors; T. brucei PFK, ADP-Glo luminescence; O15648;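 note: 0% = uninhibited 1x PFK enzyme wells and -100% = no-enzyme wells; nearly all actives have a fitted effect of over 60% in size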
Target sequence (O15648 whole entry, looked up): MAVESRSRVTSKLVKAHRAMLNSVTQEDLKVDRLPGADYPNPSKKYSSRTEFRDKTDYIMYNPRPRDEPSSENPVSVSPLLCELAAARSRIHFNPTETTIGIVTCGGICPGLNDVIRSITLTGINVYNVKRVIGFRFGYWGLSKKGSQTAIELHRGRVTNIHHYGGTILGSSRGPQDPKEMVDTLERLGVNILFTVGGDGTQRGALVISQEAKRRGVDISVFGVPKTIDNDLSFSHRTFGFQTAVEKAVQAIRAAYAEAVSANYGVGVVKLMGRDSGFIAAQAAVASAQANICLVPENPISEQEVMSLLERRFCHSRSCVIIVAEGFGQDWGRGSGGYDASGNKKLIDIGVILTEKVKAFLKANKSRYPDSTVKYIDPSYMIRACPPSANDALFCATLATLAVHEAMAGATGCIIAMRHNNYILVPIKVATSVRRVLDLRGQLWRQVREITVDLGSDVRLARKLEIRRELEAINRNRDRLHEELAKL
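Compounds were pin-transferred as a titration series up to 57 uM into substrate buffer (0.5 mM F6P, 0.1 mM ATP, pH 8.0), then 1.25 nM PFK was added and reactions ran 45 min before ADP-Glo detection.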
IMPase Li inh: cell-permeable IMPase inhibitors with lithium potentiation; CHO-M1 cells, IP1 TR-FRET (IP-One), carbachol + lithium; Potency, µM (titrated, usually from 59.4 µM), inactives show at the top dose activity, negative = IMPase inhibition, most hits filed as inhibitors; 210,000 tested, 0.35% active;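 note: IP1 builds up when IMPase is blocked and the TR-FRET signal falls; plate controls were basal vehicle for no effect and high inhibitor control for full effect; nearly all actives have a fitted effect of over 50% in size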
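Lithium-sensitised IP1 accumulation assay; M1-expressing CHO cells treated 30 min at 37C with compound. Competitive antibody detection by time-resolved FRET followed a 10 min room-temperature lysis step.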
RGS12 GoLoco inh: blocks human Gai1 binding to RGS12 GoLoco peptide, red readout; AID 880; Gai1:RGS12 GoLoco peptide FP, rhodamine, 10 min; Potency, µM (series often up to 61.6 µM), without a hit: at the top dose activity, negative = inhibition, most hits filed as inhibitors; 230,000 tested, 0.44% active; active = well fitted inhibition curve with a large enough effect, not every such curve was filed as active; inactive = no such curve, though single readings can be large or run the other way; note: nearly all actives have a fitted effect of over 30% in size
NPSR antagonist: neuropeptide S receptor (human) antagonism, cAMP. Q6W5P4. CHO-NPSR cells, cAMP TR-FRET, antagonist mode. Potency, µM (series often up to 38.3 µM), for inactives: at the highest dose activity change, negative = inhibition, usual class: inhibitors. 220,000 tested, 1% active. AID 1461; note: nearly all actives have a fitted effect of over 50% in size
Starred values were filed as active, the others as inactive; ? = inconclusive; / = not tested or not shown; ! = not active in a repeat; [ ] = another dose, or the depositor's remark. This excerpt belongs to a sample that is enriched for hits. Unless noted, calls come from the whole dose curve; as a rule, active = well fitted curve in the direction sought with a large enough effect; inconclusive = small, poorly fitted or top-dose-only effect, or another doubt; inactive = no such curve, though single readings can be large; an effect the other way counts as inactive or inconclusive. Unless noted, % is set by controls: 0 for no effect and ±100 for the full control effect; potency is the fitted concentration of half-maximal effect.

SMILES	MBNL1-CUG inh	Tb PFK inh	IMPase Li inh	RGS12 GoLoco inh	NPSR antagonist
O=c1c(O)c(-c2ccc(O)c(O)c2)oc2c(O)c(O)cc(O)c12	/	/	42.9%	2.4%	/
CC1=C(O)C(=O)[C@@H]2O[C@@H]2C1=O	/	/	25.3%	-12.4%	/
C[C@H](c1ccccc1)N1CCN([C@@H](C)c2ccccc2)CC1	/	/	11.7%	1.9%[14.2 µM]	/
CN(C)C1(CNC(=O)Nc2ccc(Cl)c(Cl)c2)CCCCC1	-7.5%	-5.8%	/	/	/
CC(N)C(O)c1ccc(O)c(O)c1 (centres undefined)	/	/	-4.5%	8.7%	/
Oc1cc2c(cc1O)[C@H]1c3ccccc3CN[C@@H]1CC2	-8.1%	2.39µM*	/	-23.1%	7.0%
C[C@]12CCC3C(CC[C@]4(O)C[C@@H](O)CC[C@]34C=O)[C@@]1(O)CC[C@@H]2C1=CC(=O)OC1 (some centres undefined)	/	/	5.5%	-1.5%	/
Brc1cccc(-c2ccccc2)c1	/	/	-5.4%	3.6%	/
C[C@@](Br)(C(=O)O)[C@H](Br)C(=O)O	/	/	3.6%	1.2%[14.2 µM]	/
O=C(O)CCn1cc(C=C2C(=O)NC(=S)NC2=O)c(-c2ccccc2)n1	-11.6%	-22.4%	-2.6%	28.2µM*	11.6%
CN(C)c1ccc(/C=C/c2cc[n+](C)c3ccccc23)cc1	?	-29.3%	132.0%	302.5%	6.31µM*
C[C@]12C=CC(=O)C=C1CCC1C2=CC[C@]2(C)[C@@H](C(=O)CN3CCN(c4cc(N5CCCC5)nc(N5CCCC5)n4)CC3)CC[C@@H]12 (some centres undefined)	/	/	3.4%	19.1%	?
O[C@@H]1CCCN2C[C@@H](O)[C@@H](O)C12 (some centres undefined)	/	/	1.1%	1.1%	/
CN1C[C@H](CO)C=C2c3cccc4[nH]cc(c34)C[C@H]21	?	15.9%	13.2%	12.6µM*	5.8%
COc1ccc(OC(=O)Nc2ccc([N+](=O)[O-])cc2OC)cc1	?	?	/	-0.2%	5.7%
C=CC(=O)OC	/	/	-0.9%	-13.8%	/
C=CCN1C(=O)/C(=C/c2cccs2)C(=O)NC1=S	-13.9%	-0.3%	11.2%	226.7%	12.6µM*
COC(=O)c1ccc(C(C(=O)NC2CCCCC2)N(CCN2CCOCC2)C(=O)Cc2cccs2)cc1 (centres undefined)	0.5%	7.0%	-1.7%	-0.7%	-10.5%
CC(=O)O[C@H]1C(=O)[C@@]2(C)C([C@H](OC(=O)c3ccccc3)[C@]3(O)C[C@H](OC(=O)[C@H](O)[C@@H](NC(=O)c4ccccc4)c4ccccc4)C(C)=C1C3(C)C)[C@]1(OC(C)=O)CO[C@@H]1C[C@@H]2OC(=O)[C@H](C)NC(=O)c1ccc(-c2c3ccc(=O)cc-3oc3cc(O)ccc23)c(C(=O)O)c1 (some centres undefined)	/	/	-4.4%	2µM*	/
C[C@H]1OC[C@@H](C[N+](C)(C)C)O1	3.0%	2.6%	-13.1%	3.98µM*	20.0%
CCCCCCC[n+]1ccc(-c2cc[n+](CCCCCCC)cc2)cc1	?	0.8%	9.4%	7.94µM*!	10.7%
O=C1NC(=O)N(Cc2ccccc2)C(=O)/C1=C/C=C/c1ccco1	4.7%	?	/	267.1%	?
O=C(/C=C/c1ccc2c(c1)OCO2)c1c(O)n(CCc2ccccc2)c(=O)[nH]c1=O	-2.6%	0.8%	/	11.0%	?
CC(C)(C)c1nc(N2CCN(C(=O)c3ccco3)CC2)c2nnn(Cc3ccccc3Cl)c2n1	-7.4%	2.8%	27.9%[38.3 µM]	6.3%	10µM*
CN(CC(=O)NC(=O)NCc1ccco1)CC(=O)Nc1ccccc1Cl	0.7%	?	/	4.2%	-18.3%
SMILES	MBNL1-CUG inh	Tb PFK inh	IMPase Li inh	RGS12 GoLoco inh	NPSR antagonist
Cc1ccc(/C=C2\C(=O)NC(=S)N(c3ccccc3F)C2=O)s1	17.4%	-5.2%	33.7%	317.6%	5.01µM*
S=C1CN=C(c2ccccc2)c2cc(Cl)ccc2N1	-1.7%	-0.6%	-2.6%	16.5%	12.6µM*
CC(C)c1ccc(N2C(=O)NC(=O)/C(=C\C=C\c3ccco3)C2=O)cc1	-0.6%	-17.3%	-5.3%	61.3%	3.98µM*
O=C(O)c1ccccc1-c1c2cc(Br)c(=O)cc-2oc2[c]([Hg])c(O)c(Br)cc12	/	/	149.0%	1.12µM*	/
CN[C@@H]1C[C@H](c2ccc(Cl)c(Cl)c2)c2ccccc21	/	/	23.0%	0.5%	/
COc1cc(/C=C/C(=O)c2c(O)n(CCc3ccccc3)c(=O)[nH]c2=O)ccc1O	-8.2%	-3.2%	14.1%	333.4%	10µM*
C=CC[C@]1(O)CCC2C3CCC4=CCCCC4C3CCC21C (some centres undefined)	/	/	-9.2%	3.7%	/
CC(C)CCn1c(N2CCN(c3cccc(Cl)c3)CC2)nc2c1c(=O)[nH]c(=O)n2C	-2.6%	-1.4%	33.5%	4.0%	-48.4%
c1ccc(P(c2ccccc2)c2ccccc2)cc1	/	/	27.1%	15.6%	/
O=NN(c1ccccc1)c1ccccc1	/	/	9.2%	-1.0%	/
c1ccc([Se]c2c(-c3ccccc3)[se]c3ccccc23)cc1	/	/	5.62µM*	-1.1%	/
Cc1ccc(N=C=O)cc1N=C=O	/	/	5.3%	11.2%	/
CN1C[C@@H](CO)C=C2c3cccc4[nH]cc(c34)CC21 (some centres undefined)	/	/	10.9%	-11.7%	/
Nc1nc(N)c(N=Nc2ccc([As](=O)(O)O)c(O)c2)c(N)n1	/	/	8.4%	0.4%[14.2 µM]	/
COc1cc2c(cc1OC)-c1c(O)c(OC)cc3c1[C@H](C2)N(C)CC3	/	/	46.3%	11.2µM*	/
c1ccc2sc(C3(N4CCCC4)CCCCC3)cc2c1	/	/	39.6%	-1.6%	/
COc1ccc(Cn2c(N)c(C(=O)NCc3ccco3)c3nc4ccccc4nc32)cc1	10.1%	-16.1%	6.4%[38.3 µM]	51.1%	?
COc1c(O)c2c(=O)cc(OC)c3c4c(OC)cc(=O)c5c(O)c(OC)c(C[C@@H](C)OC(=O)c6ccccc6)c(c(c1C[C@@H](C)OC(=O)Oc1ccc(O)cc1)c23)c54	/	/	34.8%	15.8µM*	/
O=C(/C=C/c1ccccc1)c1c(O)n(CCc2ccccc2)c(=O)[nH]c1=O	/	2.4%	-2.9%	-14.7%	12.6µM*
CC(=O)[O][Hg][c]1ccccc1	/	/	33.9%	1.58µM*!	/
O=C(O)CN1CCN(CC(=O)O)CC(=O)[O][Hg][O]C(=O)C1	/	/	2.9%	0.447µM*	/
